The nature of test [1]: binders of probe aFSTL3 on microarray, primary screen, stem cell growth factor project, biochemical, small-molecule microarray, fluorescence 635/667 (AID 1064).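 Also: measures binding of the biotinylated anti-FSTL3 antibody to printed compounds.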 The following applies: higher = more signal.
Test [2] in a line: binders from COS7 lysate, DM2A8 probe, primary screen, torsin A project, cell lysate, small-molecule microarray, fluorescence 635/667 (AID 1065). To be noted: higher = more signal, COS7 lysate expressing mutant human TOR1A.
The nature of test [3]: binders of probe aFGF2 on microarray, primary screen, stem cell growth factor project, biochemical, small-molecule microarray, fluorescence 635/667 (AID 1067).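 Also: measures binding of biotinylated aFGF2 protein to printed compounds on slides; z-score merges feature fluorescence and signal-to-noise across triplicate slides.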 The following applies: higher = more signal.
The nature of test [4]: binders of probe aFGF10 on microarray, primary screen, stem cell growth factor project, biochemical, small-molecule microarray, fluorescence 635/667 (AID 1071).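 Also: score merges 667 nm spot intensity and signal to noise from triplicate slides.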 To be noted: higher = more signal.
The target in test [5] is Neurogenic locus notch homolog protein 2 (Homo sapiens) (UniProt Q04721). The test can be described thus: Notch2 binders on small-molecule microarrays, primary screen, biochemical, small-molecule microarray, 635 nm fluorescence, stem cell growth factors (AID 1073). The following applies: Notch2 binding, higher = more signal.
Test [6] has as its target Pro-neuregulin-1, membrane-bound isoform (Homo sapiens) (UniProt Q02297). The test can be described thus: NRG1 binders on small-molecule microarrays, primary screen, psychiatric disease protein project, biochemical, small-molecule microarray, fluorescence 635/667 (AID 1075).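 Also: score combines 667 nm spot fluorescence with signal to noise.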 The following applies: NRG1 binding, 635 nm fluorescence, higher = more signal.
Test [7] concerns Neuregulin-1 EGF-like domain. The test can be described thus: binders of neuregulin-1 EGF-like domain, primary screen, biochemical, small-molecule microarray, 635 nm fluorescence (AID 1081).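 Also: binding of the protein to compounds printed on small-molecule microarray slides.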 The following applies: small-molecule microarray binding, higher = more signal.
Test [8] can be described thus: FRG1 promoter luciferase signal modulators, primary screen, FRG1 inhibition for FSHD, cell-based, C2C12 myotubes, firefly/Renilla luciferase, luminescence (AID 1084). The following applies: higher = more signal, called active from +8 up or from −8 down.
A short description of test [9]: binders of probe aFST on microarray, primary screen, stem cell growth factor project, biochemical, small-molecule microarray, fluorescence 635/667 (AID 1086).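 Also: score merges 667 nm fluorescence with signal-to-noise of each printed compound spot.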 The following applies: higher = more signal.
The nature of test [10]: binders of probe aHhip on microarray, primary screen, stem cell growth factor project, biochemical, small-molecule microarray, fluorescence 635/667 (AID 1087).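 Also: score merges spot fluorescence at 667nm with spot signal to noise ratio.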 The following applies: higher = more signal.

Each structure is given as a SMILES string. Active and inactive are the calls of the source.

Pro-neuregulin-1, membrane-bound isoform (Homo sapiens), sequence (Q02297 whole entry, looked up, the tested form may be a part, canonical isoform): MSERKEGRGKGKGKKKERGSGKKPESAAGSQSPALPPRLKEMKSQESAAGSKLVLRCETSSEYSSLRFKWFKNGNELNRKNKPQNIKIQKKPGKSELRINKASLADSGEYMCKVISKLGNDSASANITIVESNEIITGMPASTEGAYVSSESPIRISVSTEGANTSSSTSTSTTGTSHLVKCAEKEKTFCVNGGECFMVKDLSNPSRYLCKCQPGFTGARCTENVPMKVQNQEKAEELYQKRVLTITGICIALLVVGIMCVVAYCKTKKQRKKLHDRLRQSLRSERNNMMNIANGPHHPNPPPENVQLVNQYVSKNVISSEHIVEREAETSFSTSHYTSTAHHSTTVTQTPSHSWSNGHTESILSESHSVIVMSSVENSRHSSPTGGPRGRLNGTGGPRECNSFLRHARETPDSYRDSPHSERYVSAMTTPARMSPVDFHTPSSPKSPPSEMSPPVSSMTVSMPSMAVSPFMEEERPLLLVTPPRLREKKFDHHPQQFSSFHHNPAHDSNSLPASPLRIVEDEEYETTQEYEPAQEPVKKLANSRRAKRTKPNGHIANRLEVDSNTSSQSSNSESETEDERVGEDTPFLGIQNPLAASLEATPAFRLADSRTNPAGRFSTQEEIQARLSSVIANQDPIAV
Neurogenic locus notch homolog protein 2 (Homo sapiens), sequence (Q04721 whole entry, looked up, canonical isoform): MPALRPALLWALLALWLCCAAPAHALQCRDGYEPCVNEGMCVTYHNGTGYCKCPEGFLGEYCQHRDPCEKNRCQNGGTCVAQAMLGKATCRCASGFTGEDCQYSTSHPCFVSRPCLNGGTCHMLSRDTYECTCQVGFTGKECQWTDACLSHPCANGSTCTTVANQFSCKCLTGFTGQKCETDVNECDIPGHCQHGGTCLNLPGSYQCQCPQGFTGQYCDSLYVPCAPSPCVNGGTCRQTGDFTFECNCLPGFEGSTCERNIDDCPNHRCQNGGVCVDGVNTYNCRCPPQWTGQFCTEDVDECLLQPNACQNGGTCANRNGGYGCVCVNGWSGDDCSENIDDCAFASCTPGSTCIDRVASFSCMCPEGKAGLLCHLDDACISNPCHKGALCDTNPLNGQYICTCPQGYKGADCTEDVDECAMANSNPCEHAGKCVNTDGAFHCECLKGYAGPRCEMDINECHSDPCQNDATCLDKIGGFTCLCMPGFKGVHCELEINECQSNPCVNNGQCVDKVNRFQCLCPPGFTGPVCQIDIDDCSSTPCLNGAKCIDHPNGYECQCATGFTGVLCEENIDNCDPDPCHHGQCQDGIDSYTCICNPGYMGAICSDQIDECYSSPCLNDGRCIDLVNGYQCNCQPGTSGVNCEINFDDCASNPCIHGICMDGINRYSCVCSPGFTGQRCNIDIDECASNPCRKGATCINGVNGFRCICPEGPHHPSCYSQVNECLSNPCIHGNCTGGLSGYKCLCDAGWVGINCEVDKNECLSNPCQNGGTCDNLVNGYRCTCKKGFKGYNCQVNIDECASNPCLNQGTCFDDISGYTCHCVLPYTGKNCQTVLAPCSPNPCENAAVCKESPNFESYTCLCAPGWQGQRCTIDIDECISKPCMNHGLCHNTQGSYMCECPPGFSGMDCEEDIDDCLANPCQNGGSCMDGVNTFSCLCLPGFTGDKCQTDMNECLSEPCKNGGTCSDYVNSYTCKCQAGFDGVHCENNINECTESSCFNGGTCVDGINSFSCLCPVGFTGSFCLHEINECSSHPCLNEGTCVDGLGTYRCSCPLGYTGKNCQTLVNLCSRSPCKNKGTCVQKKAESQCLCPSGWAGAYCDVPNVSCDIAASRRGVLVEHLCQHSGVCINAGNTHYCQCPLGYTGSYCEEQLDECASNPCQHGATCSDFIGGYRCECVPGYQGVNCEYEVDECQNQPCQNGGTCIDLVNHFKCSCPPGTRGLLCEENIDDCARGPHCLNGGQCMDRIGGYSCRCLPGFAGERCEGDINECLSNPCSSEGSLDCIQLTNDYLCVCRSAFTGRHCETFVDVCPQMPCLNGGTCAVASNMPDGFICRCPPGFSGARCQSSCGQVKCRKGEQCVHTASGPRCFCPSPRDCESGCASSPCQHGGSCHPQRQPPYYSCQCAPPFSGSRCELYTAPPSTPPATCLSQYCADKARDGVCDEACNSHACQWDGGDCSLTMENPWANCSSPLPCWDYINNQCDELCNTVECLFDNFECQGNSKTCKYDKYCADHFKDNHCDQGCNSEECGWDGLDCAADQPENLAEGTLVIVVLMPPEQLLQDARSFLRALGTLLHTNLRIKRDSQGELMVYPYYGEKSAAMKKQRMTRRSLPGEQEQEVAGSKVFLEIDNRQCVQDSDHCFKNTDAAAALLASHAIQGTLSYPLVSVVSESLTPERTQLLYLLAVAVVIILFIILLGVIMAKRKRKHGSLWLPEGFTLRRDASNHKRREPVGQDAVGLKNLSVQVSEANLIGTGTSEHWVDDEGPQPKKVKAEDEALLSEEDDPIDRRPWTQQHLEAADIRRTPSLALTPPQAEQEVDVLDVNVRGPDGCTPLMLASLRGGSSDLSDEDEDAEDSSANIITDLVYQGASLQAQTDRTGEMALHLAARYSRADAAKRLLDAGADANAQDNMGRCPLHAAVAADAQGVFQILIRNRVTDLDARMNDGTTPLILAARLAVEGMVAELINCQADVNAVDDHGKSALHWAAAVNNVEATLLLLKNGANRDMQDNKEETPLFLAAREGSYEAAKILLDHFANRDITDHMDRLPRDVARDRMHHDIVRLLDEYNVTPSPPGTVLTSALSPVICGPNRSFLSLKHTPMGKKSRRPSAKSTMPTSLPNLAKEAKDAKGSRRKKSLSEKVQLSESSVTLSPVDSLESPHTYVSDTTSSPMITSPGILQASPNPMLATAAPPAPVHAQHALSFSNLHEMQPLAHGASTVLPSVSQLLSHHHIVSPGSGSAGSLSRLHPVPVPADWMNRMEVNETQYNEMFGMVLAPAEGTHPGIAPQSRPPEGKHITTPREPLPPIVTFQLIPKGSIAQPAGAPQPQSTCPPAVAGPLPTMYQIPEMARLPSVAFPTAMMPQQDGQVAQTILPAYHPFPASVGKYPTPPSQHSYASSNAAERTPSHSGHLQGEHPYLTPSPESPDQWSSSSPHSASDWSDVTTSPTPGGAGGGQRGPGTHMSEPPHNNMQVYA

`COC(=O)[C@@]1(Cc2ccccc2)[C@H]2c3cc(C(=O)N4CCCC4)n(Cc4ccccn4)c3C[C@H]2CN1C(=O)c1ccccc1`: the composite z-score amounted to 0.731 in test [1]; 0.415 in [2]; 0.589 in test [3]; 1.14 in test [4]; 1.52 in test [5]; 2.18 in [6]. The composite z-score in test [7] came to 1.35; in [9], 1.65; in [10] it was 0.257. Further, in [8], the z-score is 2.5 (inactive).

With `O=C1[C@H]2[C@H]3[C@H](O)[C@H](O)CC(=NO[C@@H]4O[C@H](CO)[C@@H](O)[C@H](O)[C@H]4O)[C@H]3CC[C@H]2C(=O)N1Cc1ccc2c(c1)OCO2`, the composite z-score was 0.606 in test [1]; 1.53 in test [2]; -0.104 in test [3]; -0.103 in [4]; -0.475 in [5]; 0.266 in [6]. Moreover, the composite z-score was 0.592 in test [7], 0.319 in test [9] and -0.132 in test [10]. Further, the z-score in test [8] is -0.0585 (inactive).

On to `CC[C@@H](c1ccccc1)n1c(=O)n2n(c1=O)[C@H]1[C@H](O)[C@@H]3O[C@@H]3C(=NOCC(C)C)[C@H]1CC2`, for which the composite z-score is -0.427 in test [1]; 0.428 in test [2]; -0.119 in test [3]; 0.0304 in test [4]; 0.409 in test [5]; -0.0258 in [6]. Further, the composite z-score in test [7] is 0.493; in [9], 0.0308; in test [10] it was -0.0994. For the same compound, the z-score in test [8] is 0.0491 (inactive).

With `CC(CCN1CCCCc2nc(C)c(C)cc21)=NOC(C)CN1CCCCc2nc(C)c(C)cc21` (stereo not given), the composite z-score is -0.275 in test [1]; 1.93 in [2]; -0.15 in test [3]; 0.682 in [4]; 1.48 in [5]; 0.963 in [6]. Besides, the composite z-score was 1.28 in test [7], 0.907 in test [9] and 0.0174 in test [10]. Moreover, in test [8], the z-score was 0.748 (inactive).

Take `CC1CC/C=C\[C@H]2OC34C=CCN(C(C)C)C(=O)[C@H]3N(CCCO)C(=O)[C@@H]4C2C(=O)O1` (stereo not given in full): the composite z-score in test [1] is 0.456; in [2] it was 1.1; in test [3], -0.175; in test [4], 0.245; in test [5], -0.673; in test [6], 1.19. For the same compound, the results for the composite z-score in [7], in test [9] and in [10] were 0.866, -0.5 and 0.214, respectively. Moreover, the z-score in test [8] was -0.345 (inactive).

Regarding `COC(=O)[C@]1(CO)N=C(c2ccc(OCCCO)cc2)O[C@@H]1c1ccccc1N=[N+]=[N-]`, the composite z-score was 0.0947 in test [1]; 0.525 in test [2]; -0.0614 in test [3]; -0.0477 in test [4]; 0.01 in test [5]; 1.25 in test [6]. Besides, the composite z-score in test [7] was 0.938; in [9], 0.138; in [10] it was -0.39. For the same compound, the z-score in [8] is 2.29 (inactive).

As for `COC(=O)c1c(CC[C@@H](CO)NC(=O)N[C@H](Cc2ccccc2)Cn2cc(-c3ccccc3N)nn2)oc(C(C)=O)c1C(=O)OC`, the composite z-score came out at 0.718 in [1]; 0.799 in [2]; 0.241 in test [3]; 0.465 in test [4]; 0.269 in test [5]; 0.939 in test [6]. Also, the results for the composite z-score in test [7], in [9] and in [10] were 0.71, 0.914 and 0.176, respectively. For the same compound, in [8], the z-score is -0.52 (inactive).

Regarding `CN1C(=O)[C@@]2(CCC(=O)OC(C)(C)C)N=C(c3ccc(OCCCO)cc3)O[C@H]2c2ccccc21`, the composite z-score in test [1] is -0.195; in test [2], 0.756; in [3], -0.0948; in [4], 0.124; in test [5], 0.244; in test [6] it was 0.859. The composite z-score is 1.13 in test [7], 0.183 in [9] and -0.186 in test [10]. For the same compound, the z-score in [8] was -0.105 (inactive).

For `NCCCCCNC(=O)[C@@H]1C[C@@H]2C(=O)N3CCC[C@H]3C(=O)N2[C@@H]1c1cccc(OCCO)c1`, the composite z-score in [1] was 2.37; in test [2], 2.1; in test [3], 0.103; in test [4], 0.349; in test [5], 0.185; in [6], 1.86. Besides, the composite z-score worked out at 1.26 in [7], 1.68 in test [9] and 0.309 in test [10]. Also, the z-score in [8] was 0.76 (inactive).

With `CN(C)C(=O)[C@@]1(Cc2ccccc2)N=C(c2ccc(OCCCO)cc2)O[C@H]1c1ccccc1CN=[N+]=[N-]`, the composite z-score in [1] was found to be 1.35; in test [2] it was 1.92; in test [3] it was 0.423; in [4], 1.13; in test [5] it was 1.46; in test [6], 1.96. In addition, the composite z-score came to 1.2 in test [7], 1.42 in test [9] and 0.898 in test [10]. Moreover, the z-score in test [8] is -1.47 (inactive).

For the compound `COc1cccc([C@@H]2Oc3ccc(Br)cc3C(=O)[C@H]2O)c1`, the composite z-score in test [1] is -0.614; in [2], 0.291; in test [3], -0.0291; in test [4] it was 0.783; in [5], 0.458; in test [6] it was 0.297. Also, the values for the composite z-score in [7], in test [9] and in test [10] were 0.972, 0.0846 and 0.235, respectively. Further, the z-score in test [8] was 3.62 (inactive).

For the compound `CCc1cc2c(nc1CC)CCN(CCC(C)=NOC[C@@H](O)COCc1ccco1)C2`, the composite z-score in test [1] was 0.394; in test [2], 2.81; in [3] it was -0.105; in test [4] it was 0.0103; in test [5], 0.95; in test [6] it was -0.38. In addition, the values for the composite z-score in [7], in test [9] and in [10] were 1.36, 2.06 and 0.382, respectively. Also, the z-score in [8] was 1.16 (inactive).

With `CCCCCCc1nc(CCCc2cc3c(c(CCCCCC)n2)[Si](C(C)C)(C(C)C)O[C@H]3c2ccccc2)cc2c1[Si](C(C)C)(C(C)C)O[C@H]2c1ccccc1`, the composite z-score in [1] was -0.342; in [2], -0.244; in [3], -0.109; in test [4], -0.217; in [5], -0.253; in [6] it was -0.47. Besides, the composite z-score in test [7] was -0.744; in [9], 0.163; in [10] it was -0.277. For the same compound, in test [8], the z-score is -0.364 (inactive).

On to `COc1cccc([C@H]2Oc3ccc(OC)cc3C(=NOC(C)CN3CCCc4nc(C)c(C)cc43)[C@@H]2O)c1` (stereo not given in full), for which the composite z-score in test [1] was -0.437; in test [2], 0.15; in test [3], -0.0316; in [4] it was 0.32; in [5], 0.687; in [6] it was 0.146. Besides, the composite z-score in test [7] is 0.541; in test [9], -0.055; in test [10], 0.154. Besides, the z-score in test [8] is 2.49 (inactive).

On to `COC(=O)[C@@H]1CC[C@H](C)[C@@H](c2ccc(C)cc2)N1C(=O)c1ccc(C=NOC(C)CN2CCCCc3nc(C)c(C)cc32)cc1` (stereo not given in full), for which the composite z-score in test [1] is 0.145; in test [2] it was -0.859; in test [3], -0.0959; in test [4], 0.233; in [5], -0.199; in [6], 0.131. The composite z-score was determined as 0.312 in test [7], 0.165 in test [9] and 0.226 in test [10]. Besides, in [8], the z-score was 0.204 (inactive).

Turning to `[N-]=[N+]=NCc1ccccc1[C@@H]1OC(c2ccc(OCCCO)cc2)=N[C@]1(Cc1ccccc1)C(=O)N1CCOCC1`, the composite z-score in test [1] is 0.351; in test [2], 1.51; in test [3], 0.122; in test [4], 0.875; in test [5], 1.55; in [6], 1.68. For the same compound, the composite z-score in test [7] came to 1.25; in [9], 0.804; in test [10], 0.778. Further, the z-score in [8] is -1.42 (inactive).

For `CCOC(=O)C[C@H]1[C@H](OC(=O)c2ccc(C(=O)c3ccccc3)cc2)[C@@H](NC(=O)c2ccc(-c3ccccc3)cc2)c2cc(OCCCO)ccc2N1C(=O)c1ccc2ccccc2n1`, the composite z-score in [1] is -0.378; in test [2] it was 0.292; in test [3], -0.0685; in [4] it was 0.773; in test [5] it was 0.643; in test [6], 0.5. Further, the results for the composite z-score in test [7], in test [9] and in test [10] were 0.927, 0.465 and -0.193, respectively. Moreover, in [8], the z-score is 0.0728 (inactive).

(Values after PubChem BioAssay.)
